Compound activity from PubChem BioAssay.
LGR2 antag: blocks bursicon-induced cAMP signaling via Drosophila LGR2; 380,000 tested, 0.35% active; inhibition, % at 9.99 µM; HEK293 LGR2, CRE-luciferase, bursicon-stimulated, 4 h;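 active = drop in luminescence signal, shown as inhibition above about 50% in the replicate tests, limit read from the data, passing the limit was not always enough; inconclusive = probably only some replicates passing the limit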;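 also: agonist challenge used bursicon conditioned medium at about half maximal strength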
SIRT5 inh: blocks human SIRT5 desuccinylation of peptide; Q9NXA8; Purified SirT5, succinyl-peptide AMC, trypsin-coupled fluorescence; inhibition, % at 15 µM; 330,000 tested, 1.1% active; AID 652115; in the data active = inhibition above about 15%; inconclusive = no clear call, values can overlap the other calls
Target sequence (Q9NXA8 whole entry, looked up): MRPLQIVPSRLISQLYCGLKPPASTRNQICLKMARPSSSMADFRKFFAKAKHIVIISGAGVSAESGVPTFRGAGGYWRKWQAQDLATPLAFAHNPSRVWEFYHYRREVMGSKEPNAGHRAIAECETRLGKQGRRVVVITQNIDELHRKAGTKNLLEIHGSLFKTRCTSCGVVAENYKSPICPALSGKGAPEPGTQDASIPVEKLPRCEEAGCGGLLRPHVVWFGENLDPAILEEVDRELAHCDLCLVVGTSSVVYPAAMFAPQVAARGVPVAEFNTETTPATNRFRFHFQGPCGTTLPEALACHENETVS
EWS-Fli block: blocks EWS/Fli oncoprotein-driven transcription; A673 NR0B1-luciferase reporter, viability-normalised; inhibition, % at 12.6 µM; 350,000 tested, 0.67% active;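 active = mean inhibition of at least 50% after viability correction, with every replicate also passing that limit; inconclusive = mean reaches 50% but only one of two replicates passes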;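 also: firefly luciferase signal divided by Alamar Blue viability fluorescence both relative to DMSO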
Ecoli rRNA inh: inhibitors of bacterial rRNA selective over humanized ribosomes; E. coli WT GFP vs humanized-ribosome RFP mutants, fluorescence, 24 h; hits give low values; DMSO median 0, no signal -100; GFP signal change (wild-type ribosome), % (concentration not given with the values); 350,000 tested, 1.6% active; AID 720706;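 active = significant combined selectivity score with lowered wild-type GFP, culture density cut under 30%, mutant RFP and density less affected; inactive = any of these conditions unmet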
PGC1a acetyl inh: modulators of PGC1a acetylation; U2OS PGC1a acetylation, AlphaScreen anti-acetyl-lysine; with virally co-expressed GCN5 acetyltransferase; inhibition, % at 15.6 µM; 350,000 tested, 0.17% active; AID 651687;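 active = every replicate shows inhibition of at least 40%; inconclusive = mean inhibition at least 40% but some replicate below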;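 also: 0% = neutral control wells and 100% = positive control wells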
PAX8 reporter: lowers PAX8-driven luciferase in RMG-I cells | AID 652154 | 360,000 tested, 1.2% active | RMG-I TPO-luciferase reporter, SteadyGlo, 24 h | inhibition, % at 12.6 µM;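 active = mean replicate inhibition at least 60% with every replicate also reaching 60%; inconclusive = only one of the two criteria is met; inactive = mean below 60% and not all replicates reaching 60%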;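 also: luciferase light reporting Pax8 driven TPO promoter activity; plate controls were median of neutral control wells for no effect and mitoxantrone controls for full effect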
Starred values were filed as active, the others as inactive. Rows were chosen to be rich in hits. Some 3.4% of all compounds tested hit in one or more screens of this group.

Results for Cc1cc(C2=NNC(=NC3CC3)SC2)c(C)n1-c1c(C)n(C)n(-c2ccccc2)c1=O ?
LGR2 antag: 20; PAX8 reporter: 2

What do the screens show for `COc1ccc(NS(=O)(=O)c2ccc3c(c2)[C@H]2C=CC[C@H]2[C@@H](c2ccc(C(=O)O)cc2)N3)cc1`?
LGR2 antag: -7; SIRT5 inh: 44*; EWS-Fli block: -5; Ecoli rRNA inh: -2; PAX8 reporter: -5

Results for CC(=O)Nc1ccc(/C=N/NC(=O)c2cc(-c3ccco3)nc3ccccc23)cc1 ?
LGR2 antag: -8; SIRT5 inh: 8; EWS-Fli block: 10; Ecoli rRNA inh: -6; PGC1a acetyl inh: 10; PAX8 reporter: 20

Results for Cc1ccc(-n2[nH]c(=O)c(-c3ccccn3)c2C)cc1 ?
LGR2 antag: 94*; SIRT5 inh: 1; EWS-Fli block: 74*; Ecoli rRNA inh: 2; PGC1a acetyl inh: -11; PAX8 reporter: 75*

Results for CS(=O)(=O)c1ccc(C(=O)OCC(=O)NC(=O)C2CCCCC2)cc1[N+](=O)[O-] ?
LGR2 antag: 60*; SIRT5 inh: -2; EWS-Fli block: 19; Ecoli rRNA inh: 20; PAX8 reporter: 56

How did Cc1ccnc(NC(=O)CCC(=O)c2cccs2)c1 do in these assays?
LGR2 antag: 89*; SIRT5 inh: 2; EWS-Fli block: 78*; Ecoli rRNA inh: 3; PAX8 reporter: inconclusive

What do the screens show for `C[C@@H]1CN([C@H](C)CO)C(=O)c2cccc(NC(=O)Nc3ccc4c(c3)OCO4)c2O[C@H]1CN(C)CC1CCCCC1`?
LGR2 antag: -18; Ecoli rRNA inh: -13

How did NC(=S)NN=Cc1nccc2c(C(F)(F)F)cccc12 do in these assays?
LGR2 antag: 16; EWS-Fli block: 10; Ecoli rRNA inh: -25; PGC1a acetyl inh: 2; PAX8 reporter: 73*

How did Cc1ccc(S(=O)(=O)CCC(=O)OCc2ccc(Cl)cc2)cc1 do in these assays?
LGR2 antag: -7; SIRT5 inh: -8; EWS-Fli block: 7; Ecoli rRNA inh: -26*; PAX8 reporter: 2

How did COc1ccc(C(=O)C(CN2CCOCC2)c2ccccc2)cc1 (stereo not given) do in these assays?
LGR2 antag: 54*; SIRT5 inh: -1; EWS-Fli block: 3; Ecoli rRNA inh: -50*; PGC1a acetyl inh: 32

What do the screens show for `COc1cc(NC(=O)CSCC(=O)Nc2cccc(C(F)(F)F)c2)c(Cl)cc1Cl`?
LGR2 antag: 13; SIRT5 inh: -5; EWS-Fli block: 13; Ecoli rRNA inh: -31*; PGC1a acetyl inh: -28

Results for O=C(C[C@H]1C[C@@H]2c3cc(NC(=O)c4cccnc4)ccc3O[C@@H]2[C@H](CO)O1)NCc1cccnc1 ?
LGR2 antag: 6; SIRT5 inh: 2; EWS-Fli block: -8; Ecoli rRNA inh: 5; PGC1a acetyl inh: 7; PAX8 reporter: 2

How did CCOC(=O)/C(=C\C=C\N1CCOCC1)C(C)=O do in these assays?
LGR2 antag: -17; SIRT5 inh: 16*; EWS-Fli block: 9; Ecoli rRNA inh: 7; PAX8 reporter: -19

How did CC1CCc2c(sc(NC(=O)CSc3ncn[nH]3)c2C#N)C1 (stereo not given) do in these assays?
LGR2 antag: 9; SIRT5 inh: 2; EWS-Fli block: 64*; Ecoli rRNA inh: -19*; PGC1a acetyl inh: -8; PAX8 reporter: 26

How did C#CC[N+](C)(C)CCCCCCCCCC do in these assays?
SIRT5 inh: 0; EWS-Fli block: 6; PGC1a acetyl inh: -12; PAX8 reporter: 20

What do the screens show for `O=C(C[C@@H]1CC[C@H]2[C@@H](COC[C@H](O)CN2Cc2cccc(Cl)c2)O1)Nc1nccs1`?
LGR2 antag: 22; SIRT5 inh: 13; EWS-Fli block: 11; Ecoli rRNA inh: -1; PGC1a acetyl inh: -18; PAX8 reporter: 21

What do the screens show for `Cc1ccc(S(=O)(=O)Nc2ccc3c(c2)C(=O)N([C@@H](C)CO)C[C@@H](C)[C@H](CN(C)C(=O)c2ccncc2)OCCCC[C@H](C)O3)cc1`?
LGR2 antag: 15; EWS-Fli block: 0; Ecoli rRNA inh: -1; PGC1a acetyl inh: 0; PAX8 reporter: -4
